DT40 TDP1 no CPT: qHTS for Inhibitors of human tyrosyl-DNA phosphodiesterase 1 (TDP1): qHTS in cells in absence of CPT; AID 686978, 2013; Potency, µM (top dose mostly 46.2 µM), for inactives: at the top dose activity change, negative = growth inhibition, most hits filed as inhibitors; hit rate 15% among 420,000; DT40 Tdp1-/- hTDP1 cells, no CPT, ATP luminescence, 48 h; note: potency is the fitted concentration of half-maximal effect; nearly all actives have a fitted effect of over 55% in size
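Chicken DT40 Tdp1-/- cells complemented with human TDP1, screened without camptothecin (DMSO vehicle only), 400 cells/well. Compounds pin-transferred, cells incubated at 37 °C for at least 48 hr. Growth read as ATP-dependent luminescence (CellTiter-Glo, 30 min at RT).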
Six1-Eya2 blk: qHTS Assay for Inhibitors of the Six1/Eya2 Interaction; Homeobox protein SIX1 (Homo sapiens) + Protein phosphatase EYA2 (Homo sapiens), …; AlphaScreen GST-Six1/His-Eya2 binding, biochemical; stronger effect = lower value; activity change, % (test concentration not listed); hit rate 0.56% among 360,000; AID 651725, 2012; in the data active = activity change below about -65%; inconclusive = mostly about -30% to -63%
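Six1/Eya2 binding was read as AlphaScreen signal after compounds were pinned into GST-Six1 plus His-tagged Eya2 (5X stock 250/500 nM) in pH 8.0 Tris/NaCl/TCEP buffer, beads added, then incubated 1 h, 37 C, dark.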
IL-1B inflam inh: qHTS for Inhibitors of Inflammasome Signaling: IL-1-beta AlphaLISA Primary Screen. activity change, % at 57.5 µM. hit rate 4.7% among 360,000. THP-1 LPS/ATP IL-1B secretion, AlphaLISA, 16 h; stronger effect = lower value; in the data active = activity change below about -50%; inconclusive = mostly about -30% to -49%
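Secreted IL-1B measured by AlphaLISA bead assay after 16 h compound exposure of THP-1 cells; compounds (final up to 57.5 uM) added 1 h before LPS (250 ng/mL) and ATP (1.25 mM) stimulation; lower signal means less secretion.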
TDP1 cell CPT: qHTS for Inhibitors of human tyrosyl-DNA phosphodiesterase 1 (TDP1): qHTS in cells in presence of CPT | hit rate 12% among 420,000 | chicken DT40 Tdp1-/-;hTDP1 cells + 20 nM CPT, ATP luminescence, 48 h | Potency, µM (series often up to 46.2 µM), inactives show top-dose activity change, negative = growth inhibition, hits mostly inhibitors | AID 686979, 2013; note: potency is the fitted concentration of half-maximal effect; nearly all actives have a fitted effect of over 55% in size
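Chicken DT40 Tdp1-/- cells complemented with human TDP1, 400 cells/well, exposed to compounds plus 20 nM camptothecin for at least 48 h at 37 C; viability read as ATP content by CellTiter-Glo luminescence.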
CtBP-E1A inh: qHTS Assay for Inhibitors of the CtBP/E1A Interaction; CtBP / adenovirus E1A interaction (AlphaScreen); AlphaScreen GST-E1A/His-CtBP binding, 1536-well; stronger effect = lower value; activity change, % (concentration not given with the values); hit rate 0.49% among 340,000; AID 651724, 2012; in the data active = activity change below about -65%; inconclusive = mostly about -30% to -63%
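Steps: dispense buffer (Tris pH 8.0, NaCl 300 mM, TCEP 1 mM, BSA, Tween 20); add 5X protein mix (GST-E1A, His-CtBP, 125 nM each); pin 23 nL compound; 2 h at 37 °C, dark; add 5X beads (50 ug/mL); 1 h; read.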
TDP1 inh: qHTS Assay for Inhibitors of Tyrosyl-DNA Phosphodiesterase (TDP1). Tyrosyl-DNA phosphodiesterase 1 (Homo sapiens), Q9NUW8. recombinant TDP1, AlphaScreen DNA substrate cleavage. Potency, µM (doses to about 130 µM), inactives show top-dose activity change, negative = inhibition, usual class: inhibitors. hit rate 0.28% among 350,000; note: potency is the fitted concentration of half-maximal effect; nearly all actives have a fitted effect of over 40% in size
Target sequence (Q9NUW8 whole entry, looked up): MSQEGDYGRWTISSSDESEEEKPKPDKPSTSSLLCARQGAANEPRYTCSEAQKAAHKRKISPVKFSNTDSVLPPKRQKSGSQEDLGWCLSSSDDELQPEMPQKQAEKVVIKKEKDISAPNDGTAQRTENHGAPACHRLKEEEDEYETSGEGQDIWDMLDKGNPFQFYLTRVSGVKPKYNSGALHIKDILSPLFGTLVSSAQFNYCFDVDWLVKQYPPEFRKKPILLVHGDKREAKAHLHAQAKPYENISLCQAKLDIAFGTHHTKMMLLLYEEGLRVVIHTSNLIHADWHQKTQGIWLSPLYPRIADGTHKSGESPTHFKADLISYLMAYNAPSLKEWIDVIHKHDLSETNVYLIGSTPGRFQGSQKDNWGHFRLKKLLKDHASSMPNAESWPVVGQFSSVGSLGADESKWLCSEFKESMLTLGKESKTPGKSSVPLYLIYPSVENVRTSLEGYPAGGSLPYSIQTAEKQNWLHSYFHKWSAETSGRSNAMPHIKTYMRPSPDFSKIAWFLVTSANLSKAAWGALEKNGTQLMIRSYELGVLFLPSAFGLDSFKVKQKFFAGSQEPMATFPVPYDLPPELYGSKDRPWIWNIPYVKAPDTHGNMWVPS
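E. coli-derived human Tdp1, 1 nM final. Cpd preinc 15 min RT; substrate 15 nM final, 5 min RT; AS bead mix 10 ug/ml final, 10 min RT. Signal loss = tyrosine-FITC cleavage. No-enzyme wells = max signal.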
The depositor's hits bear a star; i = inactive; ? = inconclusive; . = not tested or not shown; ! = not confirmed by another sample; [ ] = another dose, or the depositor's remark. The list is not random: actives were taken first. Their share in the collection is about 18%. Unless noted, calls come from the whole dose curve; as a rule, active = well fitted curve in the direction sought with a large enough effect; inconclusive = small, poorly fitted or top-dose-only effect, or another doubt; inactive = no such curve, though single readings can be large; an effect the other way counts as inactive or inconclusive. % is set by controls: 0 for no effect and ±100 for the full control effect.

SMILES	DT40 TDP1 no CPT	Six1-Eya2 blk	IL-1B inflam inh	TDP1 cell CPT	CtBP-E1A inh	TDP1 inh
Brc1ccc(OCc2nc(-c3ccccn3)n[nH]2)cc1	14.6µM*	-90.6*	-13.3	?	-92.8*	12.7%
O=C1c2ccccc2C(=O)C1c1nccc2ccccc12	11.6µM*	2.9	22.4	10.3µM*	-1.5	2.3%
COc1ccccc1NS(=O)(=O)c1cccc(N2CC(O)=C(c3ccccc3)C2=N)c1	5.0%	-6.6	32.4	3.1%	8.1	-1.1%
CC1OC(C)(C)OC1C1CNc2nc(NC(=O)C(C)(C)C)[nH]c(=O)c2N1C(=O)c1cccnc1 (stereo not drawn)	-14.6%	5.1	14.9	-27.9%	-0.3	2.7%
CC(=O)N[C@H]1C(O[C@@H]2O[C@H](C[C@@H](O)[C@H]3O[C@@H](N4CCC(=O)NC4=O)[C@H](O)[C@@H]3O)[C@H](O)[C@H](O)[C@H]2NC(=O)/C=C/CCCCCCCCCCC(C)C)OC(CO)[C@@H](O)[C@@H]1O (stereo partly drawn)	.	.	.	.	.	12.2%
CC(=O)c1ccc(NS(=O)(=O)c2ccc(C)cc2)cc1	-5.2%	4.6	16.1	-15.3%	7.8	5.7%
CC(=O)N1CCCc2cc(S(=O)(=O)N3CCC(C(=O)NCc4ccccc4Cl)CC3)ccc21	23.1µM*	.	.	?	.	1.1%
O=C(CSc1nc2ccccc2c(=O)n1-c1ccccc1F)Nc1ccc2c(c1)CCC2	?	-4.6	6.6	?	.	-5.5%
COc1ccc(C(=O)c2c[nH]c(C(=O)NCc3cccs3)c2)cc1	-5.4%	25.9	-6.2	-14.6%	2.0	-0.5%
COc1ccccc1N1CCN(C(=O)COc2cc(C)cc3oc(=O)cc(C)c23)CC1	20.6µM*	2.1	-7.9	16.4µM*	-14.4	-10.7%
O=C(O)CCCN1C(=O)/C(=C/c2ccncc2)SC1=S	?	-0.4	-80.2*	?	-13.6	4.2%
CCCCc1c(C)c(C#N)c2[nH]c3ccccc3n2c1=O	16.4µM*	-10.1	53.8	23.1µM*	2.7	4.5%
CCC(=O)Nc1ccccc1-c1nnn(CC(=O)N2c3ccccc3CC2C)n1 (stereo not drawn)	-22.3%	0.3	-6.2	?	14.6	-0.5%
O=C(/C=C/c1cccc(F)c1)OCC(=O)c1ccc[nH]1	1.9%	-3.2	-16.2	4.0%	?	-18.6%
Cc1ccc(-c2nn(-c3ccccc3)cc2/C=N/NC(=O)CSc2nnc(C)n2-c2ccccc2)cc1	?	-10.6	-62.1*	?	-13.0	6.9%
COc1ccc2cc(CCNC(=O)c3cc4ccccc4o3)c(=O)[nH]c2c1	?	-2.7	-11.0	20.6µM*	-1.7	1.0%
C/C=C/COc1nc2c(c(=O)n(C)c(=O)n2C)n1C	14.6µM*	-8.5	-5.5	23.1µM*	-3.9	0.0%
O=C1NC[C@H](Cc2ccccc2)N(C[C@@H]2CCCN2C[C@H](Cc2ccc(O)cc2)N2C[C@H](Cc3ccccc3)N(CCc3ccccc3)C(=O)C2=O)C1=O	-29.7%	-15.7	-80.2*	?	5.2	.
CC1CN(C(=O)c2ccc(OC3CCN(Cc4ccccn4)CC3)cc2)CCN1C (stereo not drawn)	-4.7%	-5.3	11.2	-1.8%	5.3	2.7%[56.1 µM]
CCC(C)c1ccccc1NC(=O)C(C)N(C)Cc1cccc(OC)c1 (stereo not drawn)	16.4µM*	13.9	-5.9	?	12.8	-11.3%
Cc1ccc(C(=O)/C=C/N(C)C)o1	4.7%	0.1	-6.6	21.6%	2.1	-2.7%
COc1cc(NS(=O)(=O)c2ccc(N/C=C(\C#N)c3nc4cc(Cl)ccc4o3)cc2)nc(OC)n1	14.6µM*	-18.4	144.3	9.2µM*	-3.5	5.1%
C/C(=N\NC(=O)c1ccc(O)cc1)c1ccc(N2CCOCC2)cc1	-1.4%	3.5	7.9	0.6%	.	.
CCS(=O)(=O)c1nc(S(=O)(=O)c2ccc(Cl)cc2)c(NCCOC)s1	-3.4%	-1.8	-2.0	-20.3%	7.2	5.4%
COc1ccc(Sc2ccccc2CN(C)C)cc1OC	?	-10.2	-18.4	-19.6%	-8.9	1.0%
SMILES	DT40 TDP1 no CPT	Six1-Eya2 blk	IL-1B inflam inh	TDP1 cell CPT	CtBP-E1A inh	TDP1 inh
CC(=O)c1cccc(CN2CCCC(C(=O)Nc3cccc(-n4cccn4)c3)C2)c1 (stereo not drawn)	23.1µM*	-8.7	i	?	-1.8	1.3%
S=C(Nc1ccc(Cl)cc1)NC1CC2CCC(C1)N2Cc1ccccc1 (stereo not drawn)	16.4µM*	-1.5	-98.2*	23.1µM*	-6.3	.
CCOC(=O)C1CCN(Cc2cc(=O)oc3c(C)c(C)ccc23)CC1	?	0.4	11.0	?	1.1	.
Cc1c(N2C(=O)/C(=C/c3cccc4ccccc34)SC2=S)c(=O)n(-c2ccccc2)n1C	-16.8%	-8.9	-79.9*	?	-18.7	.
COCCNC(=O)/C(C#N)=C/c1c(N2CCCCCC2)nc2c(C)cccn2c1=O	14.6µM*	-6.3	-20.7	?	4.3	.
Cc1cc(C)n2c(NCc3ccccc3)c(CCc3ccccc3)nc2n1	?	-14.9	41.5	?	0.8	.
Cn1c(=O)c(N)c2c3c(c(Br)ccc31)C(=O)c1ccccc1-2	?	?	-16.1	?	.	1.2%
Cc1ccc(S(=O)(=O)N[C@H](C(=O)NC2CCC(C)CC2)C(C)C)cc1 (stereo partly drawn)	18.4µM*	3.7	20.7	?	5.2	1.5%
c1ccc(CSc2nnc(-c3ccco3)n2Cc2ccco2)cc1	23.1µM*	-5.3	3.5	?	-1.7	9.6%
Cc1ccc(C(=O)CNc2ccccc2)cc1	?	-5.1	-8.1	?	5.3	.
O=C(/C(=N\Nc1ccc([N+](=O)[O-])cc1)Sc1nnnn1-c1ccccc1)c1ccccc1	?	?	0.0	?	?	9.1%
Cc1ccc(N2CCN(C(=O)c3cc4cc5ccc(C)cc5nc4s3)CC2C)cc1 (stereo not drawn)	-1.8%	.	.	0.1%	.	-2.5%
C=C(C)C1CC=C(C)/C(=N\NC(=O)CCC(=O)Nc2ccc(C)c(C)c2)C1 (stereo not drawn)	?	1.2	0.0	-8.9%	-0.2	1.9%
CCn1cc(S(=O)(=O)c2ccccc2)c(=O)c2cc(F)c(F)cc21	?	.	.	-3.9%	.	6.4%
CNc1ccc(/C=C2\C=Cc3ccccc32)cc1	-98.6%	.	.	?	.	.
